Records with an inconclusive call do not appear. Activity calls are given as the source filed them. Unless noted, calls come from the whole dose curve; as a rule, active = well fitted curve in the direction sought with a large enough effect in the repeat runs; inconclusive = weak or mixed curves; inactive = no such curve, though single readings can be large; an effect the other way counts as inactive or inconclusive.

Assay [1] in a line: qHTS assay to identify small molecule antagonists of the estrogen related receptor (ERR) signaling pathway from Tox21 library - cell viability counter screen (AID 1224834). Note: nearly all actives have a fitted effect of over 30% in size. Note: potency is the fitted concentration of half-maximal effect. The method in brief:
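Compounds in DMSO were pinned onto ERR cells that had been incubated for 6 h, and the plates were held at 37 C for 17.5 h. CellTiter-Fluor reagent was then added and fluorescence was measured after 30 min.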

Assay [2] has as its target Luciferin 4-monooxygenase (Photinus pyralis) (UniProt P08659). The experiment in a line: qHTS assay to identify small molecule inhibitors of firefly luciferase (AID 1224835). Note: nearly all actives have a fitted effect of over 25% in size. Note: potency is the fitted concentration of half-maximal effect. The procedure, abridged: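 Inhibition of purified Photinus luciferase is measured by luminescence. Substrate levels (D-luciferin, ATP) sit at their KM values. Each compound is tested in a concentration series.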
(In general: qHTS replaces the single test concentration by a dilution series.)

Assay [3] is described as follows: qHTS assay to identify small molecule agonists of the constitutive androstane receptor (CAR) signaling pathway - cell viability counter screen (AID 1224836). Note: nearly all actives have a fitted effect of over 45% in size. Note: potency is the fitted concentration of half-maximal effect. The method in brief: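 23 h treatment, 37 C, 5% CO2. Cell line: HepG2 stably expressing hCAR with a CYP2B6-2.2kb construct. Co-treatment: PK11195, 0.75 uM final. Read-out: CellTiter-Fluor fluorescence intensity.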

Assay [4] concerns the target Nuclear receptor subfamily 1 group I member 3 (Homo sapiens) (UniProt Q14994). The assay is described as follows: qHTS assay to identify small molecule antagonists of the constitutive androstane receptor (CAR) signaling pathway (AID 1224838).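 Note: HepG2 cells stably expressing hCAR with CYP2B6 luciferase reporter stimulated by CITCO; nearly all actives have a fitted effect of over 40% in size.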 Note: potency is the fitted concentration of half-maximal effect. The method in brief:
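Luminescence from a CYP2B6-2.2kb promoter reporter in hCAR-expressing HepG2 cells reflects CAR signaling. Cells received compounds at 15 concentrations and 50 nM CITCO (final), then incubated 24 h at 37 C/5% CO2.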

Assay [5] shares this target. The assay is described as follows: qHTS assay to identify small molecule agonists of the constitutive androstane receptor (CAR) signaling pathway (AID 1224839).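 For activation: HepG2 cells stably carrying human CAR and a CYP2B6 luciferase reporter; series mostly up to about 92 µM.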 Note: nearly all actives have a fitted effect of over 15% in size. Note: potency is the fitted concentration of half-maximal effect. The method in brief:
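Compounds tested at 15 concentrations on HepG2 cells stably harbouring hCAR and CYP2B6-2.2kb reporter constructs, co-treated with PK11195 (0.75 uM final), 24 h at 37 C; luminescent reporter signal quantified.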

Assay [6] can be described thus: qHTS assay to identify small molecule antagonists of the estrogen related receptor signaling pathway with the pleiotropic PPARgamma coactivator (PGC) from Tox21 10K library - cell viability counter screen (AID 1224840; active = well fitted cell-killing curve with a large enough effect in the repeat runs, not every such curve was filed as active; note: nearly all actives have a fitted effect of over 40% in size; note: potency is the fitted concentration of half-maximal effect). The method in brief: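 Cell viability is measured by CellTiter-Fluor fluorescence in PGC/ERR cells that receive compounds after a 6-hour attachment period and are then incubated 17.5 hours at 37 C.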

The target in assay [7] is Thyrotropin receptor (Homo sapiens) (UniProt P16473). The experiment in a line: qHTS assay to identify small molecule agonists of the thyroid stimulating hormone receptor (TSHR) signaling pathway (AID 1224843; calls by dose curve; note: nearly all actives have a fitted effect of over 45% in size; note: potency is the fitted concentration of half-maximal effect). The method in brief:
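Agonist activity read as cAMP rise via d2/cryptate HTRF competition, 1 h room-temperature detection, in HEK293 cells expressing TSHR. Fifteen-point titrations, each run in triplicate, with a 30 min room-temperature incubation beforehand.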

Assay [8] is described as follows: qHTS assay to identify small molecule agonists of H2AX (AID 1224845; active = well fitted activation curve with a large enough effect in the signal ratio in the repeat runs, not every such curve was filed as active; the % refers to the signal ratio; note: potency is the fitted concentration of half-maximal effect). The procedure, abridged: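 Phospho-H2AX Ser139 measured by HTRF (ex 320 nm; em 665 and 620 nm) after 24 hr antibody incubation. Compounds, 15 concentrations, 0.76% DMSO, were applied to CHO-K1 cells for 3hr at 37C before lysis.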
Assay [9] is described as follows: qHTS assay to identify small molecule antagonists of the retinoic acid receptor (RAR) signaling pathway (AID 1159552; note: nearly all actives have a fitted effect of over 50% in size; note: potency is the fitted concentration of half-maximal effect). The method in brief: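 Test chemicals and DMSO controls were pin-transferred onto C3RL4 cells a day after seeding; retinol (1 uM final) followed at once. Luminescent reporter output was quantified after 6 hr of co-incubation and 30 min with detection reagent.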

A short description of assay [10]: qHTS assay to identify small molecule antagonists of the constitutive androstane receptor (CAR) signaling pathway - cell viability counter screen (AID 1224837). Note: nearly all actives have a fitted effect of over 45% in size. Note: potency is the fitted concentration of half-maximal effect. The method in brief: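 Cells are seeded, rested 4 hr at 37 C/5% CO2, dosed with compound (15-point series) and 50 nM CITCO, incubated a further 23 hr, and then CellTiter-Fluor reagent is added before fluorescence is read. The line is HepG2 with stable hCAR and CYP2B6-2.2kb.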

Assay [11] is described as follows: qHTS assay to identify small molecule agonists of the hypoxia (HIF-1) signaling pathway - cell viability counter screen (AID 1224844; calls by dose curve; note: nearly all actives have a fitted effect of over 50% in size; note: potency is the fitted concentration of half-maximal effect). The procedure, abridged:
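Viability counter screen: HRE-bla ME-180 cells plated 5 hrs before compound addition, treated 17 hrs at 37C and 5% CO2, then CellTiter-Glo added after the FRET reporter read; luminescence after 30 min.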

A short description of assay [12]: qHTS assay to identify small molecule agonists of the estrogen related receptor signaling pathway with the pleiotropic PPARgamma coactivator (PGC) from Tox21 10K library (AID 1224842). Note: nearly all actives have a fitted effect of over 15% in size. The method in brief: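 Luminescence from One-Glo (30 min, room temperature) measured after PGC/ERR cells had 18 h at 37 C with pinned compound (23 nL in DMSO). Cells had been seeded at 2,000 per well and pre-incubated 6 h.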

Assay [13] in a line: qHTS assay to identify small molecule agonists of the retinoic acid receptor (RAR) signaling pathway (AID 1159553). The method in brief: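 Quantitative high-throughput format: the Tox21 10K library was tested on C3RL4 RARE-luciferase cells for 6 hr at 37 C and 5% CO2, with luminescence measured after a 30 min room-temperature reagent step.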

Nuclear receptor subfamily 1 group I member 3 (Homo sapiens), sequence (Q14994 whole entry, looked up): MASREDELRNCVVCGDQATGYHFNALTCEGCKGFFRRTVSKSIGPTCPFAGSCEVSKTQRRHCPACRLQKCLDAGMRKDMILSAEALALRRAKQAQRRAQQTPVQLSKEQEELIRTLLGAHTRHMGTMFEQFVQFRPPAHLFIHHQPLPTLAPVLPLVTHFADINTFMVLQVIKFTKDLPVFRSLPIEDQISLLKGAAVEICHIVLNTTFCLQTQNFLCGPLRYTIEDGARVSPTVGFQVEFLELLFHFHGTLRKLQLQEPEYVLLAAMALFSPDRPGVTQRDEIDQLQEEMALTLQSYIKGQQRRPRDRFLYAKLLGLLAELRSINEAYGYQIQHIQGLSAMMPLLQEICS
Luciferin 4-monooxygenase (Photinus pyralis), sequence (P08659 whole entry, looked up): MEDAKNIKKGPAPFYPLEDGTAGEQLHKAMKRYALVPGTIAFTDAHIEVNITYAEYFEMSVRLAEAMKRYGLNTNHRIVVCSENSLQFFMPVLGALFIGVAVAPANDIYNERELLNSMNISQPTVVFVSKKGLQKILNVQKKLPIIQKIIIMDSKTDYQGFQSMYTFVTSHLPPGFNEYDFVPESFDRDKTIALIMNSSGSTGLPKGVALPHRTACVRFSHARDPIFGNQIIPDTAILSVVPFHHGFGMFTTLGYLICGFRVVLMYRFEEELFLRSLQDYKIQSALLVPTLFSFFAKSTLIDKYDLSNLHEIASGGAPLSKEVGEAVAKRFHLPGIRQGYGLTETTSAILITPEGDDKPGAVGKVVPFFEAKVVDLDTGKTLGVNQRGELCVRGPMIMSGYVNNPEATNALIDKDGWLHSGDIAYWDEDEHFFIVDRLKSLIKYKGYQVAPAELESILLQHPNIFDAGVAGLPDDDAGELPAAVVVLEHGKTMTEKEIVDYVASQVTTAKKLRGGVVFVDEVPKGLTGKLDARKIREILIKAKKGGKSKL
Thyrotropin receptor (Homo sapiens), sequence (P16473 whole entry, looked up): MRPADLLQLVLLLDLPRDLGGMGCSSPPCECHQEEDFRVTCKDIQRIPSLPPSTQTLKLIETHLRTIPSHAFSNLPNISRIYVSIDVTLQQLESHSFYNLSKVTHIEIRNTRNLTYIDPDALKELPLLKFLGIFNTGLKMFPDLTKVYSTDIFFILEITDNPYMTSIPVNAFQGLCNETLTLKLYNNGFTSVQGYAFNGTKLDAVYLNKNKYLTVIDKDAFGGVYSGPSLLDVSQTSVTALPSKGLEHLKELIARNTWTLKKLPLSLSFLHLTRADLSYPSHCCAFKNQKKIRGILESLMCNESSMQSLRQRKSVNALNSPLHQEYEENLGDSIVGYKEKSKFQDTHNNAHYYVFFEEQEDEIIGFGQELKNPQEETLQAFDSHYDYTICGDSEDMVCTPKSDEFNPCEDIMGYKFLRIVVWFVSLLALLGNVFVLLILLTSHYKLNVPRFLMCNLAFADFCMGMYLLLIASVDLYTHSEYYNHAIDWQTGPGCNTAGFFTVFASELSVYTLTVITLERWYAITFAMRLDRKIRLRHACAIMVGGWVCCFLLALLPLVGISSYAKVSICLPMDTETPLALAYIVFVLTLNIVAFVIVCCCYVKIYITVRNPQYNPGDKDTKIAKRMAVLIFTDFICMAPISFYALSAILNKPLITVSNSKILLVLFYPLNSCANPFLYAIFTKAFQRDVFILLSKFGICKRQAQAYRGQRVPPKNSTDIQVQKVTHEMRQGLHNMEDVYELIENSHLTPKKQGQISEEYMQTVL

As for `c1ccc2c(c1)OCC(C1=NCCN1)O2` (stereo unspecified), the Potency in [1] was 21.1 µM (active); in assay [3], 23.7 µM (active); in assay [4] it was 21.1 µM (active); in assay [6], 21.1 µM (active); in [7] it was 15 µM (active); in assay [8], 49.2 µM (active). The Potency result in assay [2] and in assay [5] was “inactive” in each case.
Consider `CC(C)OC(=O)C(O)(c1ccc(Cl)cc1)c1ccc(Cl)cc1`, for which the Potency in assay [9] is 43.3 µM (active); in assay [7], 48.6 µM (active); in assay [11], 54.9 µM (active); in assay [8], 80 µM (active). Moreover, the Potency result in assay [2], in [3], in assay [10], in assay [4] and in [6] was “inactive” each time.
`Cc1cc(C(C)(C)c2cc(C)c(O)c(C)c2)cc(C)c1O`: the Potency in [9] is 52.7 µM (active); in assay [5] it was 4.69 µM (active); in [7], 33.2 µM (active). The Potency result in assay [2], in [4], in assay [12] and in assay [11] was “inactive” each time.
`CCC(C)c1cc([N+](=O)[O-])cc([N+](=O)[O-])c1OC(=O)C=C(C)C` (stereo unspecified): the Potency in assay [1] was 27.3 µM (active); in assay [3], 61.1 µM (active); in assay [10] it was 61.1 µM (active); in [6] it was 30.6 µM (active). The Potency entry in assay [2] and in [11] was “inactive” each time.
Take `COc1cccc(C(=O)CCN[C@@H](C)[C@H](O)c2ccccc2)c1`: the Potency in assay [9] is 26.6 µM (active). For the same molecule, the Potency entry in assay [13], in [1], in [2], in assay [3], in [5] and in [6] was “inactive” each time. Besides, the Potency result in [12] and in assay [7] was “inactive” throughout.
In the case of `O=C(O)c1cc[c]([Hg][Cl])cc1`, the Potency is 13.7 µM (active) in [1]; 5.03 µM (active) in assay [2]; 54.5 µM (active) in assay [10]; 13.7 µM (active) in assay [6]; 15.4 µM (active) in [7]; 54.9 µM (active) in [11]. Besides, the Potency result in [5] was “inactive”.
As to `CC(C)(C)C(O)C(Oc1ccc(-c2ccccc2)cc1)n1cncn1` (stereo unspecified), the Potency entry in assay [2], in [3], in assay [4], in [6] and in [12] was “inactive” in each case. Besides, the Potency in [11] was 54.9 µM (active).
As for `CC(=O)O[C@H]1CC[C@@]2(C)C(=CC[C@@H]3[C@@H]2CC[C@]2(C)C(=O)CC[C@@H]32)C1`, the Potency entry in [9], in [2], in [3], in assay [10], in [5] and in assay [6] was “inactive” in each case. Moreover, the Potency entry in assay [7] is “inactive”.
For `CCCCCCCCCCCCCCC(Br)C(=O)O` (stereo unspecified), the Potency result in assay [9], in assay [13], in [1], in assay [3], in assay [10] and in [4] was “inactive” each time. Further, the Potency result in assay [5], in [6] and in [8] was “inactive” each time. In assay [11], the Potency is 49 µM (active).
Regarding `CCCCCCCCc1ccc(O)cc1`, the Potency result in [9], in assay [4] and in assay [7] was “inactive” throughout. Further, the Potency in assay [1] was 61.5 µM (active); in [3], 69 µM (active); in assay [5], 48.9 µM (active); in assay [11], 39.1 µM (active).

The values are drawn from PubChem BioAssay (Tox21).
